Assay outcomes from PubChem BioAssay.
Most compounds without a hit are left out; they make up all but 0.97% or so of the library.
Mtb BioA inh: blocks M. tuberculosis BioA enzyme activity. inhibition, % at 9.99 µM. 360,000 tested, 0.096% active. purified M. tuberculosis BioA enzyme, plate reader; in the data active = inhibition above about 40%
RecA splice inh: inhibitors of M. tuberculosis RecA intein splicing; AID 2221; inhibition, % (concentration not given with the values); 290,000 tested, 0.75% active; cell-free RecA intein splicing, fluorescence; P9WHJ3; in the data active = inhibition above about 30%
TcdB GH inh: blocks C. difficile toxin B glycohydrolase activity | AID 652162 | TcdB glycohydrolase enzymatic assay, plate reader | inhibition, % at 9.99 µM | P18177 | 350,000 tested, 0.24% active; in the data active = inhibition above about 10%
FadD28 binding: M. tuberculosis FadD28 bisubstrate binding inhibition | FadD28 bisubstrate probe binding, fluorescence polarization | inhibition, % at 12.5 µM | 360,000 tested, 0.22% active | AID 588549; in the data active = inhibition above about 8.5%, passing the limit was not always enough
UGM FP inh: blocks M. tuberculosis UGM enzyme. inhibition, % at 10 µM. 320,000 tested, 0.06% active. purified UGM, fluorescence polarization probe displacement. P9WIQ1; in the data active = inhibition above about 10%, passing the limit was not always enough
Rv3671c inh: Rv3671c (M. tuberculosis) protease inhibition; inhibition, % at 5.96 µM; AID 2606; 320,000 tested, 0.048% active; in the data active = inhibition above about 38%;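 also: extracellular domain of Rv3671c used as enzyme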
Of the large screens only hits and unclear results are named; the others gave an inactive call.

O=C(O)[C@@H]1[C@@H](CO)[C@@H]2Cn3c(ccc(-c4cncnc4)c3=O)[C@@H]2N1C(=O)C1CCCC1	none (no result: Mtb BioA inh, RecA splice inh, FadD28 binding, UGM FP inh, Rv3671c inh)
CC[C@H](C)[C@H]1CNC(=S)N1CC1CCN(CCCC2CCCC2)CC1	TcdB GH inh 13 (no result: RecA splice inh, UGM FP inh, Rv3671c inh)
O=C(C1=C[C@@H](c2ccc(Br)cc2)C[C@@H](OCc2ccc(CO)cc2)O1)N1CCCC1	none (no result: RecA splice inh, FadD28 binding, UGM FP inh, Rv3671c inh)
CC(=O)Nc1ccc(Oc2nc(-c3ccccn3)nc3ccccc23)cc1	TcdB GH inh 28 (no result: Mtb BioA inh)
CO[C@H]1CN(C)C(=O)c2ccc(NC(=O)c3ccc4c(c3)OCO4)cc2OC[C@H](C)N(CC2CC2)C[C@H]1C	none (no result: RecA splice inh, FadD28 binding, UGM FP inh, Rv3671c inh)
COc1cc(C2NC(=O)C(C#N)=C(Nc3cccc(C)c3)S2)ccc1O (stereo unspecified)	RecA splice inh 87.0 (no result: Mtb BioA inh)
C[C@H](CO)N1C[C@H](C)[C@@H](CN(C)C(=O)Cc2ccccn2)Oc2ncc(C#CC3CCCC3)cc2C1=O	none (no result: RecA splice inh, FadD28 binding, UGM FP inh, Rv3671c inh)
O=C(O)c1cc(N/N=C/c2ccc(N3CCOCC3)s2)ccc1Cl	FadD28 binding 45 (no result: UGM FP inh)
O=C(NCc1ccccc1)[C@@H]1CCCN1C(=O)[C@@H]1CCCN1C(=O)c1cccs1	TcdB GH inh 12 (no result: Mtb BioA inh, RecA splice inh, FadD28 binding, UGM FP inh, Rv3671c inh)
CC(C)NC(=O)N1CC[C@@H]2[C@@H](CO)N(C)c3ccc(-c4ccc(F)cc4)cc3[C@@H]21	TcdB GH inh 12 (no result: Mtb BioA inh, RecA splice inh, FadD28 binding, UGM FP inh, Rv3671c inh)
CCCC#Cc1ccc2c(c1)O[C@H](CN(C)C)[C@@H](C)CN([C@H](C)CO)S2(=O)=O	none (no result: RecA splice inh, FadD28 binding, UGM FP inh, Rv3671c inh)
CC(C)CN(C(=O)c1ccc(-n2cncn2)c([N+](=O)[O-])c1)C1CCS(=O)(=O)C1 (stereo unspecified)	FadD28 binding 22
O=c1cc(CSc2nnnn2-c2ccccc2)[nH]c2[nH]n(-c3ccccc3)c(=O)c12	FadD28 binding 8.9 (no result: TcdB GH inh)
CC(C)(C)c1cnnn1-c1ccc(C=O)cc1	none (no result: Mtb BioA inh, TcdB GH inh)
C[C@@H]1CCCCO[C@H](CN(C)C(=O)Nc2ccc(F)cc2)[C@H](C)CN([C@@H](C)CO)C(=O)c2cc(NC(=O)CCCN(C)C)ccc2O1	none (no result: RecA splice inh, FadD28 binding, UGM FP inh, Rv3671c inh)
O=C(O)CCCNc1cc(N2CCN(C(=O)c3ccco3)CC2)c2noc3c2c1C(=O)c1ccccc1-3	FadD28 binding 18
C[C@@H]1CN([C@H](C)CO)C(=O)c2cc(NC(=O)Cc3ccccc3)ccc2O[C@@H](C)CCCCO[C@H]1CN(C)Cc1ccc2c(c1)OCO2	none (no result: RecA splice inh, TcdB GH inh, FadD28 binding, UGM FP inh, Rv3671c inh)
O=C(CS(=O)(=O)Cc1ccccc1)Nc1ccc(S(=O)(=O)N2CCCCCC2)cc1	FadD28 binding 24 (no result: TcdB GH inh)
CCOc1ccccc1-c1c2cc(O)c(=O)cc-2oc2cc(O)c(O)cc12	FadD28 binding 130.7 (no result: Mtb BioA inh, RecA splice inh, TcdB GH inh, UGM FP inh, Rv3671c inh)
O=C(O)c1cc(O)c2c(c1)C(=O)c1cc(O)cc(O)c1C2=O	FadD28 binding 13
Cc1ccc2oc3c(c(=O)c2c1)C(c1cccs1)N(CCCN(C)C)C3=O (stereo unspecified)	Mtb BioA inh 59 (no result: TcdB GH inh)
CCc1nnc(N/N=C/c2ccc(O)c(OC)c2)n1N	none
O=C(CSc1nc(O)cc(=O)n1-c1ccccc1)Nc1nc2ccccc2s1	FadD28 binding 12.7
COCC#Cc1cnc2c(c1)C(=O)N([C@@H](C)CO)C[C@@H](C)[C@@H](CN(C)S(=O)(=O)c1ccccc1)O2	none (no result: RecA splice inh, FadD28 binding, UGM FP inh, Rv3671c inh)
CCOC(=O)C1CCN(C(=O)Nc2ccc3nccnc3c2)CC1	none (no result: TcdB GH inh)
Cc1ccc(S(=O)(=O)Nc2cccc3c2O[C@H](CN(C)Cc2ccc(Oc4ccccc4)cc2)[C@H](C)CN([C@H](C)CO)C3=O)cc1	none (no result: RecA splice inh, TcdB GH inh, FadD28 binding, UGM FP inh, Rv3671c inh)
CC(C)CC1C(C#N)=C(N)Oc2c1c(=O)oc1ccccc21 (stereo unspecified)	none
N#CC1=C(N)Oc2cc(O)ccc2C1c1cccs1 (stereo unspecified)	none (no result: TcdB GH inh)
Cc1ccccc1C(C(=O)NC1CCCCC1)N(C(=O)c1ccccn1)c1cccnc1 (stereo unspecified)	TcdB GH inh 13.8
CCc1ccc(Nc2n[n+](-c3ccccc3)c(-c3ccc(SC)cc3)s2)cc1	none
Cc1cc(C(=O)CSc2nnnn2-c2ccccc2)c(C)n1-c1ccc2c(c1)OCO2	TcdB GH inh 11 (no result: Mtb BioA inh)
CC(C)(C)N1C(=O)c2ccc(C(=O)Nc3ccc(O)cc3)cc2C1=O	TcdB GH inh 22.5
COc1ccccc1Nc1nnc(C)c(=O)[nH]1	none (no result: TcdB GH inh)
CCC(=O)Nc1ccc2c(c1)C(=O)N(C)C[C@@H](OC)[C@H](C)CN(Cc1ccccn1)[C@@H](C)CO2	none (no result: RecA splice inh, FadD28 binding, UGM FP inh, Rv3671c inh)
CCSc1ccc(C(=O)NCC(=O)O)cc1	none (no result: RecA splice inh)
Cc1cc(C(=O)CSc2nnnn2-c2ccc(O)cc2)c(C)n1Cc1ccc2c(c1)OCO2	none (no result: TcdB GH inh)
Cc1ccc2c(c1)/C(=C/c1ccccc1C)C(=O)N2	TcdB GH inh 11.7 (no result: FadD28 binding)
